Results reported in PubChem BioAssay (NCATS).
Several values for one entry are separate records, joined by “and”; a condition that tells them apart may be missing. Equal entries are not always repeated. Inconclusive results are not listed. A call without a number means that no potency is given here. A structure can be active in one record and inactive in another. Activity calls are given as the source filed them. Unless noted, the call rests on the fitted dose curve; in most records, active means well fitted curve in the direction sought with a large enough effect; inconclusive means small, poorly fitted or top-dose-only effect, or another doubt; inactive means no such curve, though single readings can be large; an effect the other way counts as inactive or inconclusive. Where a SMILES comes first, the peptide text is derived from it. Bridges are numbered along the chain shown (N, C = ends). [ ]: non-standard residue; d: D form. The star is where a group is joined. X1 = CCC(C)C(N)C1=NC(C(=O)*)CS1; dOrn = NCCC[C@@H](N)C(=O)O

Tests used:
[1] = molecular target: Calcium and integrin-binding protein 1 (Homo sapiens) (UniProt Q99828); assay: Primary qHTS for Identification of Calcium Integrin Binding Protein 1 (CIB1) Competitor (AID 1508620); conditions: CIB1-GST / FITC-alphaIIb peptide fluorescence polarization; series mostly up to 57.7 µM;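 further: GST tagged CIB1 binding a fluorescein labelled alphaIIb integrin peptide tracer; top concentration of the series differs between compounds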
Chain of Calcium and integrin-binding protein 1 (Homo sapiens) (Q99828 whole entry, looked up): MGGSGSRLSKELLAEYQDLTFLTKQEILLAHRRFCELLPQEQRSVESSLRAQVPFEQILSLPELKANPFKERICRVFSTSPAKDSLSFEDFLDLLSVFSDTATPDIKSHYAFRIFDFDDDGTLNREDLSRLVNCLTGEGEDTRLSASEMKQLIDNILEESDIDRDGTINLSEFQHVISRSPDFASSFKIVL
Method in brief: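 Fluorescence polarization competition: GST-tagged CIB1 (1 uM final) preincubated with compound 15 min at room temperature, then FITC-labelled alphaIIb peptide (100 nM final) added. After 15 min at room temperature, polarization read at Ex 480/Em 540.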

[2] = molecular target: Cytochrome P450 2D6 (Homo sapiens) (UniProt P10635); assay: Cytochrome P450 family 2 subfamily D member 6 (CYP2D6) small molecule antagonists: luciferase biochemical (cell-free) qHTS assay (AID 1645840; active means well fitted curve in the direction sought with a large enough effect in the repeat runs; an effect the other way counts as inactive or inconclusive; further: nearly all actives have a fitted effect of over 55% in size; further: potency means the concentration at half of the fitted maximal effect); conditions: P450-Glo CYP2D6 enzyme, luciferin luminescence, 1 h; series mostly up to 57.4 µM
Chain of Cytochrome P450 2D6 (Homo sapiens) (P10635 whole entry, looked up): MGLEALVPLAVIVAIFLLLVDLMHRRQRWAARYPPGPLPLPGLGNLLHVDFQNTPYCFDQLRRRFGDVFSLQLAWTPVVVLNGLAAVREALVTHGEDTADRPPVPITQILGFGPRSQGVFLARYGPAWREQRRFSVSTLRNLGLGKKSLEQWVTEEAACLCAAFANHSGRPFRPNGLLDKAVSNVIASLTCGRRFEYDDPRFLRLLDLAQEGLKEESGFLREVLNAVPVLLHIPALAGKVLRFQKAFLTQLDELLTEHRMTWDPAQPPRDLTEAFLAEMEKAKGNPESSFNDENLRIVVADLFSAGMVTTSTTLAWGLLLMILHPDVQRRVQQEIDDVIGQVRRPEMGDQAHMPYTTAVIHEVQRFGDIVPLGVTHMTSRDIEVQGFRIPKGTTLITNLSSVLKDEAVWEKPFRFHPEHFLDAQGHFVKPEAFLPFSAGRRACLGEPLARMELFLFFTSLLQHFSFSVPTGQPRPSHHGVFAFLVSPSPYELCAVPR
Method in brief: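 P450-Glo CYP2D6 system: proluciferin substrate converted by enzyme to luciferin, read by luminescence proportional to activity. Enzyme-substrate mix with compound 10 min at room temperature, then NADPH regeneration 1 h before detection reagent.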

Compound | Potency [1] | activity change, negative = inhibition [1] | Potency [2]
CC(C)C1=CC2=CCC3[C@](C)(CCC[C@@]3(C)C(=O)O)C2CC1=O (some centres not stated) | inactive |  | 
C=C(C(=O)O)C1CCC(C)C2CCC(=O)OC2(C)C1 (configuration not stated) | inactive |  | 
C=C1[C@H]2[C@H](O[C@@H]3O[C@H](COC(=O)/C=C/c4cc(OC)c(O)c(OC)c4)[C@@H](O)[C@H](O)[C@H]3O)OC=C(C(=O)O)[C@H]2C[C@@H]1O | inactive |  | 
C=C1C[C@@]23CC[C@@H]4[C@](C)(C(=O)O)CCC[C@@]4(C)C2=CC[C@H]1C3 | inactive |  | 
C=CC(C)(O)CC/C=C(\C)C(=O)OCC1OC(OC2CCC3(C)C(CCC4(C)C3CC=C3C5CC(C)(C)C(O)CC5(C(=O)O)CCC34C)C2(C)C)C(O)C(OC2OC(CO)C(O)C(OC3OC(CO)C(O)C(OC4OC(COC5OC(CO)C(O)C(O)C5O)C(O)C(O)C4O)C3O)C2O)C1O (configuration not stated) |  | 0.919% [at 12.4 µM] (inactive) | 
CC(c1c[nH]c2ccccc12)C(O)C(=O)O (configuration not stated) | inactive |  | 
CC(NCc1ccc(OCc2cccc(F)c2)cc1)C(N)=O (configuration not stated) | inactive |  | 
CC1(C)CC2C(C1)C1(C)CCC13OC3(CO)C2O (configuration not stated) | inactive |  | 
O=C(O[C@H]1[C@@H]2C=CO[C@@H](O[C@@H]3O[C@H](CO)[C@@H](O)[C@H](O)[C@H]3O)[C@@H]2[C@@]2(CO)O[C@@H]12)c1ccc(O)c(O)c1 | inactive |  | 
NCc1ccc(OCCCc2sc(-c3ccc4c(c3)/C(=N/Nc3nc5ccccc5s3)CCC4)nc2C(=O)O)cc1 | inactive |  | 
C[C@@H]1O[C@@H](O[C@H]2[C@H](O[C@H]3CO[C@@H](O[C@H]4CC[C@@]5(C)C(CC[C@]6(C)C5CC[C@]57OC[C@@]8(CC[C@](C)(CO)CC85)[C@H](O)C[C@]76C)C4(C)C)[C@H](O[C@@H]4O[C@H](CO)[C@@H](O)[C@H](O)[C@H]4O)[C@H]3O)O[C@H](CO)[C@@H](O)[C@@H]2O)[C@H](O)[C@H](O)[C@H]1O (some centres not stated) | inactive |  | 
CC(=O)N[C@H]1CCN(c2ccc(C3=NOC(CN[S+](=O)([O-])C(C)C)C3)cc2F)C1 (some centres not stated) | inactive |  | 
CC1(O)CCC2C(C(=O)O)=COC(OC3OC(CO)C(O)C(O)C3OC(=O)/C=C/c3ccc(O)cc3)C21 (configuration not stated) | inactive |  | 
c1ccc(Cc2ncc3c(n2)CCNCC3)cc1 | inactive |  | 
COc1cc(CC(COC2OC(CO)C(O)C(O)C2O)c2cc(/C=C/CO)cc(OC)c2O)ccc1O (configuration not stated) | inactive |  | 
CC1(C)OC(=O)C(OCC2CC2)=C1c1ccc(S(C)(=O)=O)cc1 | inactive |  | inactive
O=C(Nc1cccnn1)N1CCC(=Cc2cccc(Oc3ccc(C(F)(F)F)cn3)c2)CC1 | inactive |  | 10.7 µM (active)
Cc1[nH]cnc1C1CCN(c2nc3cccc4c3n2CCC4=O)CC1 | inactive |  | 9.52 µM (active)
COCC(=O)N1CCc2cc(-c3csc(NC(=O)c4cc(OC)cc(OC)c4)n3)ccc21 | inactive |  | inactive
C[C@@H](Nc1cc(NS(=O)(=O)N2CCC2)nc(SCc2cccc(F)c2F)n1)[C@@H](O)CO | inactive |  | inactive
c1ccc(Nc2nc3c(s2)CCCc2[nH]ncc2-3)nc1 | inactive |  | 26.8 µM (active)
CC1(C)C(=O)C(C)(C)c2cc(C(=O)Nc3ccc(C(=O)O)cc3)ccc21 | inactive |  | inactive
O=S(=O)(NC1CCNCC1)c1cc(S(=O)(=O)c2ccccc2)ccc1C(F)(F)F | inactive |  | inactive
CCC(C)C(N)C1=NC(C(=O)N[C@@H](CC(C)C)C(=O)N[C@H](CCC(=O)O)C(=O)N[C@H](C(=O)N[C@H]2CCCCNC(=O)[C@H](CC(N)=O)NC(=O)[C@@H](CC(=O)O)NC(=O)[C@H](Cc3cnc[nH]3)NC(=O)[C@@H](Cc3ccccc3)NC(=O)[C@H]([C@@H](C)CC)NC(=O)[C@@H](CCCN)NC2=O)[C@@H](C)CC)CS1 (some centres not stated) (X1-L[dE]IK[dOrn]I[dF]H[dD]N; lactam 4-C) | inactive |  | inactive

Compound | Potency [1] | activity change, negative = inhibition [1] | Potency [2]
CCC(=O)NS(=O)(=O)c1ccc(-c2c(-c3ccccc3)noc2C)cc1 | inactive |  | inactive
Cc1ccc2c(c1)C=Cc1cc(C)ccc1C2c1cn(Cc2ccc(C(=O)Nc3nn[nH]n3)o2)c(=O)[nH]c1=S | inactive |  | inactive
COc1cc(N2CCC(N(C)C)CC2)ccc1Nc1ncc(Cl)c(Nc2ccccc2P(C)(C)=O)n1 | inactive |  | inactive
CNC(=O)c1ccc(Nc2ncc(C(F)(F)F)c(NCc3nccnc3N(C)S(C)(=O)=O)n2)cc1 | inactive |  | inactive
Cc1onc(-c2ccccc2)c1C(=O)N[C@@H]1C(=O)N2[C@@H]1SC(C)(C)[C@@H]2C(=O)O | inactive |  | inactive
CCc1c(CC(N)=O)c2cc(OCCCP(=O)(O)O)ccc2n1Cc1ccccc1 | inactive |  | inactive
COc1ccc(C[C@H](N)C(=O)N[C@H]2[C@@H](O)[C@H](n3cnc4c(N(C)C)ncnc43)O[C@@H]2CO)cc1 | inactive |  | inactive
COc1cc(NC(=O)c2ccccn2)ccc1Cl | inactive |  | 23.9 µM (active)
CNC(=O)COC(=O)NCCC1CCN(c2cccc(C)n2)CC1 | inactive |  | inactive
CC1(C)CC(=O)N(CCCCN2CCN(c3ncccn3)CC2)C(=O)C1 | inactive |  | inactive
CCc1cc2c(=O)c(-c3nc4ccccc4s3)coc2c(CN2CCCCC2)c1O | inactive |  | inactive
Nc1nc(CC(=O)Nc2ccc(CCNCC(O)c3ccccc3)cc2)cs1 (configuration not stated) | inactive |  | 0.477 µM (active)
CCOC(=O)c1c(C)nn(-c2cccc([N+](=O)[O-])c2)c1C | inactive |  | 8.49 µM (active)
COc1c(C)c(C(=O)c2ccc(N)c(C(=O)O)c2)n2ccccc12 | inactive |  | inactive
CC1(C)CCC(C)(C)c2cc([C@@H](O)C(=O)Nc3ccc(C(=O)O)cc3F)ccc21 | inactive |  | inactive
OC[C@H]1O[C@@H](n2cnc3c2NC=NC[C@H]3O)C[C@@H]1O | inactive |  | inactive
O=C(c1ccc(C#Cc2cccc(F)c2)cn1)N1CC2CC2C1 (configuration not stated) | inactive |  | 16.9 µM (active)
COc1ccc(C)c2sc(NC(=O)c3ccncc3)nc12 | inactive |  | 6.74 µM (active)
Cc1c(-c2ccnn2C)cc(C(=O)NCc2ccc(S(C)(=O)=O)cn2)c(=O)n1-c1cccc(C(F)(F)F)c1 | inactive |  | inactive
CCOC(=O)[C@H](CCc1ccccc1)CC1(C(=O)N[C@H]2CCc3ccccc3N(CC(=O)O)C2=O)CCCC1 | inactive |  | inactive
COC(=O)[C@H](CC1C=NC=N1)NCC12CC3CC(CC(C3)C1)C2 (some centres not stated) | inactive |  | inactive
COCCCNCC1COc2ccccc2O1 (configuration not stated) | inactive |  | 9.52 µM (active)
CON(C)C(=O)N1N=C(c2cc(F)ccc2F)S[C@@]1(CCCN)c1ccccc1 | inactive |  | 19 µM (active)
COc1cccc(-c2ccc([C@@H](Oc3cc(-c4ccc(C[C@H](N)C(=O)O)cc4)nc(N)n3)C(F)(F)F)cc2)c1 | inactive |  | inactive

Compound | Potency [1] | activity change, negative = inhibition [1] | Potency [2]
CCS(=O)(=O)N1CCC([C@@H](C)n2c(C)c(C(=O)NCc3c(OC)cc(C)[nH]c3=O)c3ccccc32)CC1 | inactive |  | inactive
Cc1nn(C)c(COc2ccc(N3CCN(S(=O)(=O)N(C)C)CC3)cc2)c1-c1cccc2c(CCCOc3cccc4ccccc34)c(C(=O)O)n(CCN3CCOCC3)c12 | inactive |  | inactive
COc1ccccc1-n1c(SCC(=O)Nc2nc3ccc(C)cc3s2)nc2c(c1=O)SCC2 | inactive |  | inactive
CCC(CC)n1ccc2c(C(=O)NCc3c(C)cc(C)[nH]c3=O)cc(C#N)cc21 | inactive |  | inactive
Cc1nc2c(-c3cnc(N)nc3)nc(N3CCOCC3)nc2n1C(C)C | inactive |  | inactive
O=C1CC(c2ccc([N+](=O)[O-])cc2)=NN1c1ccccc1 | inactive |  | inactive
CC(=O)N1CCN(NC(=O)c2ccc(F)cc2)CC1 | inactive |  | inactive
Cc1cc(C)c(S(=O)(=O)N(Cc2ccc(-c3cccc(S(C)(=O)=O)c3)cc2)Cc2ccc(C(F)(F)F)o2)c(C)c1 | inactive |  | inactive
FC(F)(F)c1cc(C(F)(F)F)c2ccc3nc(-c4nnco4)cn3c2n1 | inactive |  | inactive
O=C1C[C@@H](c2ccc(O)cc2)Oc2cc(O)ccc21 | inactive |  | inactive
CC(C)Nc1cc(-c2c[nH]c(C(=O)N[C@H](CO)c3cccc(Cl)c3)c2)c(Cl)cn1 | inactive |  | 19 µM (active)
CCOC(=O)Nc1nc2ccccc2[nH]1 | inactive |  | 3.79 µM (active)
O=C1N(CC2CCCCN2)CCN1c1ccccc1 (configuration not stated) | inactive |  | 15.1 µM (active)
Cc1cc(N2CCCCC2)nc2ccccc12 | inactive |  | 10.7 µM (active)
C=Cc1cc(O)cc2nc(-c3ccc(O)c(F)c3)oc12 | inactive |  | 21.3 µM (active)
CCC(=O)N[C@@H]1Cc2ccccc2[C@H](c2ccccc2)C1 | inactive |  | 9.52 µM (active)
Cc1cc(C)cc(NC(=O)Cc2ccc(OC(C)(C)C(=O)O)cc2)c1 | inactive |  | inactive
CO[C@@H]1COCC[C@@H]1N[C@@H]1CC[C@@](C(=O)N2CCc3ncc(C(F)(F)F)cc3C2)(C(C)C)C1 | inactive |  | 16.9 µM (active)
NS(=O)(=O)OC[C@@H]1C[C@@H](n2ccc3c(N[C@H]4CCc5ccccc54)ncnc32)C[C@@H]1O | inactive |  | inactive and 8.49 µM (active)
O=c1ccn([C@@H]2O[C@H](CO)[C@@H](O)[C@H]2O)c(=O)[nH]1 | inactive |  | inactive
O=c1c2cccnc2n(-c2cccc([N+](=O)[O-])c2)c(=O)n1Cc1ccncc1 | inactive |  | 1.51 µM (active)
O=C(COc1ccc(Cl)cc1)NC1CCC(NC(=O)COc2ccc(Cl)cc2)CC1 (configuration not stated) | inactive |  | inactive
CC(C)c1ccc(CC(=O)N2CCC[C@@H](c3cccc(OC(C)(C)C(=O)O)c3)C2)cc1 | inactive |  | inactive
